Ten molecules from PMC5540273 (PLoS ONE, 2017) can be followed below.

What all share (conditions): concentration: 1 μM, replicates: in singlicate; n = 1
Assay [1] relates to BRSK1.
The subject of assay [2] is BRSK2.
Assay [3] has as its system BTK.
For assay [4], the system named is BUB1.
Assay [5] concerns CAMK1B.
Assay [6] deals with CAMK1D.
Assay [7] concerns CAMK1G.
Assay [8] has as its system CAMK1.
Assay [9] deals with CAMK2A.
Assay [10] has as its system CAMK2B.
Assay [11] concerns CAMK2D.
Assay [12] concerns CAMK2G.
The test system of assay [13] is CAMK4.
Assay [14] deals with CAMKK1.
In assay [15] the test system is CAMKK2.
Assay [16] has as its system CASK.
The subject of assay [17] is T1, CDC2L1.
T1 construct: gene CDK11B

Assay [18] concerns CDC2L2.
Assay [19] concerns T2, CDC2L5.
T2 construct: gene CDK13

The subject of assay [20] is T3, CDK11.
T3 construct: gene CDK19
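Further: KINOMEscan kinase panel screen.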

Consider `FC(F)(F)c1ccc(-c2cc(-c3c[nH]nc3-c3ccccn3)ccn2)cc1` [GW599550], for which the “%Inh” value in assay [1] is 0%; in assay [2], 0%; in assay [3], 0%; in assay [4] it was 55%; in assay [5] it was 35%; in assay [6] it was 22%. Moreover, the “%Inh” value in [7] was determined as 1%; in assay [8], 23%; in [9], 0%; in assay [10] it was 0%; in assay [11] it was 12%; in assay [12] it was 27%. Further, the “%Inh” value is on record as 0% in assay [13]; 11% in assay [14]; 23% in [15]; 0% in assay [16]; 0% in assay [17]; 26% in [18]. For the same molecule, the “%Inh” value was determined as 0% in [19] and 17% in assay [20].
Turning to `CCc1nc(-c2cccc(C)c2)c(-c2ccnc(NC(=O)c3ccccc3)c2)s1`, the “%Inh” value turned out to be 0% in [1]; 17% in assay [2]; 42% in assay [3]; 17% in [4]; 0% in assay [5]; 7% in [6]. The “%Inh” value is on record as 0% in assay [7]; 13% in assay [8]; 4% in assay [9]; 0% in [10]; 0% in assay [11]; 10% in assay [12]. For the same molecule, the “%Inh” value in [13] was determined as 0%; in assay [14] it was 4%; in [15], 7%; in assay [16] it was 0%; in assay [17] it was 11%; in assay [18] it was 2%. The “%Inh” value in [19] is recorded as 12%; in assay [20] it was 5%.
As for `COC(=O)c1c(-c2ccccc2)c2cc(Cl)ccc2c(=O)n1Cc1ccc(S(C)(=O)=O)cc1`, the “%Inh” value is listed as 0% in assay [1]; 0% in assay [2]; 25% in assay [3]; 0% in assay [4]; 0% in assay [5]; 0% in assay [6]. Also, the “%Inh” value in [7] came out at 9%; in [8], 2%; in assay [9], 0%; in assay [10] it was 0%; in [11] it was 5%; in assay [12], 9%. Further, the “%Inh” value in [13] is 0%; in [14], 0%; in [15], 14%; in assay [16], 0%; in assay [17] it was 10%; in [18], 10%. In addition, the “%Inh” value came to 29% in assay [19] and 0% in assay [20].
Turning to `O=C(CCO)NCCn1ccc2ncnc(Nc3ccc(Oc4cccc(C(F)(F)F)c4)c(Cl)c3)c21`, the “%Inh” value is 0% in [1]; 0% in [2]; 0% in assay [3]; 0% in assay [4]; 0% in assay [5]; 7% in assay [6]. Further, the “%Inh” value in [7], in assay [8], in assay [9], in assay [10], in assay [11] and in assay [12] was 0% each time. Also, the “%Inh” value in assay [13] stood at 0%; in assay [14], 0%; in assay [15], 7%; in assay [16] it was 0%; in [17], 0%; in assay [18], 0%. Moreover, the “%Inh” value in assay [19] and in assay [20] was 0% in each case.
Take `COc1ccc(Nc2nccc(N3CCC(NC(=O)c4cccc(NC(C)=O)c4)C3)n2)cc1` (centres unmarked) [GSK1379732]: the “%Inh” value is given as 0% in assay [1]; 0% in assay [2]; 36% in [3]; 54% in assay [4]; 9% in [5]; 8% in [6]. Moreover, the “%Inh” value is 0% in assay [7]; 13% in assay [8]; 0% in assay [9]; 0% in assay [10]; 8% in [11]; 26% in [12]. Also, the “%Inh” value is 3% in assay [13]; 0% in assay [14]; 26% in assay [15]; 13% in [16]; 0% in [17]; 11% in assay [18]. Besides, the “%Inh” value in assay [19] came out at 0%; in [20] it was 15%.
`Oc1ccc2ncnc(Nc3ccc(OCc4ccccc4)cc3)c2c1` [GI262866]: the “%Inh” value in assay [1] is given as 2%; in [2], 0%; in assay [3], 4%; in [4], 18%; in assay [5], 1%; in assay [6], 4%. Moreover, the “%Inh” value was 0% in assay [7]; 17% in assay [8]; 0% in [9]; 0% in assay [10]; 1% in assay [11]; 2% in assay [12]. Also, the “%Inh” value is listed as 0% in [13]; 0% in assay [14]; 0% in [15]; 8% in assay [16]; 0% in assay [17]; 0% in assay [18]. The “%Inh” value is recorded as 0% in assay [19] and 36% in [20].
For the molecule `OCCOCCn1ccc2ncnc(Nc3ccc(Oc4cccc(Cl)c4)c(Cl)c3)c21`, the “%Inh” value is listed as 0% in assay [1]; 33% in [2]; 0% in assay [3]; 0% in assay [4]; 0% in assay [5]; 0% in [6]. For the same molecule, the “%Inh” value in [7], in assay [8], in assay [9], in assay [10], in [11] and in assay [12] was 0% each time. The “%Inh” value in [13], in assay [14], in assay [15], in assay [16], in assay [17] and in assay [18] was 0% each time. For the same molecule, the “%Inh” value in [19] and in assay [20] was 0% in each case.
Turning to `CSc1ccc(NC2=C(c3ccccc3Cl)C(=O)NC2=O)cc1` [SB-342411], the “%Inh” value is recorded as 0% in assay [1]; 12% in assay [2]; 0% in [3]; 0% in assay [4]; 0% in assay [5]; 22% in assay [6]. The “%Inh” value was 19% in assay [7]; 3% in [8]; 18% in [9]; 13% in assay [10]; 28% in assay [11]; 36% in assay [12]. For the same molecule, the “%Inh” value in assay [13] turned out to be 0%; in assay [14] it was 5%; in [15] it was 25%; in assay [16] it was 26%; in [17] it was 0%; in assay [18], 0%. In addition, the “%Inh” value in [19] and in assay [20] was 0% in each case.
Consider `Nc1nc(-c2cccnc2)c(-c2ccnc3ccccc23)s1` [GW684083], for which the “%Inh” value was 10% in [1]; 0% in assay [2]; 8% in [3]; 58% in [4]; 0% in assay [5]; 6% in assay [6]. The “%Inh” value in assay [7] was determined as 0%; in assay [8], 8%; in assay [9] it was 0%; in assay [10], 0%; in assay [11], 2%; in [12], 27%. Moreover, the “%Inh” value in [13] was 0%; in assay [14], 0%; in [15] it was 19%; in assay [16], 14%; in [17] it was 0%; in [18] it was 12%. Besides, the “%Inh” value in [19] was found to be 0%; in assay [20], 8%.
With `Nc1nc(-c2ccc3c(N)n[nH]c3c2)cc(N2CCC[C@@H](C(=O)Nc3ccccc3)C2)n1.O=C(O)C(F)(F)F.O=C(O)C(F)(F)F` [GSK2288359], the “%Inh” value is 0% in assay [1]; 0% in [2]; 0% in assay [3]; 0% in assay [4]; 26% in assay [5]; 11% in [6]. Moreover, the “%Inh” value in assay [7] is given as 0%; in [8], 5%; in assay [9], 0%; in assay [10], 0%; in [11], 0%; in [12], 22%. Moreover, the “%Inh” value in assay [13] is 0%; in assay [14] it was 11%; in assay [15], 16%; in assay [16], 5%; in assay [17] it was 0%; in assay [18], 19%. Further, the “%Inh” value in assay [19] and in assay [20] was 0% throughout.
